The results in this text go back to article PMC4336329 (PLoS ONE, 2015).

About 14,000 (4.5%) of roughly 310,000 compounds showed an effect of 50% or more. Effects have a minus sign here. Only a selection was taken, and strong results are over-represented in it overall.
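Also: peak tail current of the secondary pulse compared with the same well before compound.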

Sequence of human ether-à-go-go-related gene (hERG) potassium channel (Q12809 whole entry, looked up): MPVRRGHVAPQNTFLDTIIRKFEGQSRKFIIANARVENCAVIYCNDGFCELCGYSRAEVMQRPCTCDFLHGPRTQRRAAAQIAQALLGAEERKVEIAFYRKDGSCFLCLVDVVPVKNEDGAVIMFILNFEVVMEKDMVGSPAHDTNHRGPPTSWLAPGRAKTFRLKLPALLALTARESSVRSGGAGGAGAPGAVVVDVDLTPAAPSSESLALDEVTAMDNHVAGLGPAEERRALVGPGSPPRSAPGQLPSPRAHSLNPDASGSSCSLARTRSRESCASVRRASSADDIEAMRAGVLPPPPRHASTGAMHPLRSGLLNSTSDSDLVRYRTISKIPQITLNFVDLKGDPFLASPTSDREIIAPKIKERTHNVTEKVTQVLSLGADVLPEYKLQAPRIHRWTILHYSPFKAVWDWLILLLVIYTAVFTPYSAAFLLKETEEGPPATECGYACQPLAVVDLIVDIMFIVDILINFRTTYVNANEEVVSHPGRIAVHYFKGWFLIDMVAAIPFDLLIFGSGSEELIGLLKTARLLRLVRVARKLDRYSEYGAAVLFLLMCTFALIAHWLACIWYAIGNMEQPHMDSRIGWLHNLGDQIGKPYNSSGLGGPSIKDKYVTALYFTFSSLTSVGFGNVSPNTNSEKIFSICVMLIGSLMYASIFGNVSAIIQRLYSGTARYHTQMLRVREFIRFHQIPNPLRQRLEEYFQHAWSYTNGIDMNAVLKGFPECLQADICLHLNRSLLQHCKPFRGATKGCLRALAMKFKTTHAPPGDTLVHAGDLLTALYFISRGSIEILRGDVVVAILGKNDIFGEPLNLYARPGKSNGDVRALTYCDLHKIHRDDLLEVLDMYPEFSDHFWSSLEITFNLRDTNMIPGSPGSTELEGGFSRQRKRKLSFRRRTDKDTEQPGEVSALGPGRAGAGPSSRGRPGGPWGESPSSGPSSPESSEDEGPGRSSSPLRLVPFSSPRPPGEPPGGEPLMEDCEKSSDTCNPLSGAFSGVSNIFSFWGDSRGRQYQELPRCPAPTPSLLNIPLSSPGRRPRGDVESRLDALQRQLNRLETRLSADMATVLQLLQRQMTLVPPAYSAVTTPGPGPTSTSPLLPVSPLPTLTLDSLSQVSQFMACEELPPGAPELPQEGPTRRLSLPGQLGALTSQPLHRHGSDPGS

The target of this experiment is human ether-à-go-go-related gene (hERG) potassium channel (human, UniProt Q12809). Nature of the experiment: primary screen, population patch clamp on CHO cells stably expressing hERG; higher = less effect of the substance. Here is the method:
Briefly, Chinese hamster ovary (CHO) cells stably expressing the hERG channel were dislodged from tissue culture flasks and dispensed into PPC plates. […] During the recording, background leak currents were estimated by a 100 ms step to -80 mV from an initial holding potential of -70 mV and subtracted from the subsequent current measurement. The campaign was conducted in two phases using slight differences in recording protocol. In the first phase, the initial voltage pulse used a 100 ms step to -30 mV from a holding potential of -70 mV, a 2 s conditioning step to +25 mV, and a 2 s test step to -30 mV. During the second phase of the screen, the potential during the conditioning step was raised to +45 mV. In both phases of the campaign, a secondary voltage pulse was applied using the same parameters as the second phase initial pulse. The initial and secondary pulses were applied in the absence of compound, and upon application of 1 μM and 10 μM test concentrations. […]
`CCOC(=O)c1cnc2ccccc2c1NCCc1ccc(OC)c(OC)c1`: the “hERG current change (%, negative = inhibition) at 10uM” value was -78.2%.
The figure for `O=S(=O)(Nc1nc2ccccc2nc1N1CCc2ccccc2C1)c1ccc(Cl)cc1` is 7.74%; for `CCc1ccccc1NC(=S)N(CCN1CCCCCC1)Cc1ccco1` it is -46.8%; for `CC(=O)Nc1nc2ccc(S(=O)(=O)N3CCCCC3)cc2s1` it is 11.4%.
In the case of `Cl.Clc1ccc(CNC2CCCC2)cc1` it was -13.1%.
In the case of `CCCN(CC1CC1)C(=O)COc1ccccc1C(=O)NCc1ccccc1` it was -56%; in that of `c1cncc(-c2nc3ccccc3s2)c1`, 2.39%; in that of `CCc1ccc(N2C(=O)NC(=O)C(CCc3ccncc3)(CCc3ccncc3)C2=O)cc1`, -69.9%.
Regarding `CN(C)c1ccc(/C=C(\NC(=O)c2ccccc2)C(=O)NCCCn2ccnc2)cc1`, the “hERG current change (%, negative = inhibition) at 10uM” value is recorded as -9.78%.
The figure for `O=C(COc1ccc2ccccc2c1)Nc1ccccc1C(=O)O` is 26.6%; for `O=C(N/N=C\c1cc(Br)c(Br)o1)c1cncc(Br)c1` it is 7.62%; for `Cc1cccc(NC(=O)CN2CCOCC2)c1C` it is 13.9%.
The figure for `Clc1ccc(-c2nc(NCCCN3CCOCC3)c3ccccc3n2)cc1` is -18.9%; for `COC(=O)C1=C(C(=O)OC)[C@@H]2N(C)c3ccccc3[C@@]23C[C@@H](C(=O)OC)N(C(=O)c2ccc(Br)cc2)C3=N1` it is -1.06%; for `C=CCn1c(SCC(=O)Nc2ccc3c(c2)CCC3)nnc1-c1cccs1` it is -76.9%.
For the compound `CC12CCC(C(=O)O)(c3nc4cc([N+](=O)[O-])ccc4nc31)C2(C)C` (centres unmarked), the “hERG current change (%, negative = inhibition) at 10uM” value is on record as -1.75%.
In the case of `COc1ccc(Nc2nc(-c3cc4cccc(OC)c4oc3=O)cs2)cc1` it was 11.6%; in that of `Cc1cc(C)nc(/N=C(\N)Nc2ccc(CC(=O)OC(C)C)cc2)n1`, -67.6%; in that of `CCOc1cc2c(cc1OCC)-n1cccc1C(c1cccc([N+](=O)[O-])c1)NC2.Cl` (centres unmarked), -59.9%.
In the case of `O=C(CSc1nc2ccc(Cl)cc2[nH]1)c1c[nH]c2ccccc12` it was 26.8%; in that of `CCOC(=O)C1CCN(C(=O)Cn2c(=O)c3cccn3c3cccnc32)CC1`, 3.76%.
The figure for `COCCn1c(SCC(=O)NCc2ccccc2)nnc1-c1ccco1` is 5.7%.
Consider `COc1ccc(CCN(C)C(=O)C2CCN(Cc3ccccc3)CC2)cc1OC.O=C(O)C(=O)O`, for which the “hERG current change (%, negative = inhibition) at 10uM” value is on record as 3.36%.
In the case of `Cc1nn(S(=O)(=O)c2ccccc2)c(C)c1Sc1ccc([N+](=O)[O-])cc1` it was -6.26%; in that of `CCN(CC)CCCNC(=O)CSc1c2c(nc3cc(Cl)ccc13)CCCC2`, -48.4%.
The figure for `CCN(CC(=O)NC(c1ccccc1)c1ccccc1)Cc1nc2ccccc2c(=O)[nH]1` is -32.4%; for `Cc1cc(C)cc(N(C(=O)Cc2cccs2)C(C(=O)NC2CCCC2)c2ccc(C)o2)c1` (centres unmarked) it is 2.77%.
The figure for `CC(NCc1ccc(Cl)cc1Cl)C(O)c1ccccc1.Cl` (centres unmarked) is -26.6%; for `CSCCC(=O)NC1CC(C)(C)Cc2c1cnn2-c1ccccc1C` (centres unmarked) it is -10.4%; for `CCCCNC(=O)NS(=O)(=O)c1ccc(NC(=O)CCC(=O)c2cccs2)cc1` it is 23.1%.
Turning to `Cc1ccc(S(=O)(=O)N2CCN(C(=O)COc3ccc(C)nc3[N+](=O)[O-])CC2)c(C)c1`, the “hERG current change (%, negative = inhibition) at 10uM” value is -61%.
As for `CCOc1ccc(CN2CCN(Cc3cnc(N4CCOCC4)s3)CC2CCO)cc1` (centres unmarked), the “hERG current change (%, negative = inhibition) at 10uM” value came out at -39.8%.
In the case of `COCCn1c(SCC(=O)N2CCCC2)nc2c([nH]c3ccccc32)c1=O` it was -61.3%; in that of `CCC(=O)c1cc(F)ccc1OCC(=O)N1CCN(c2ccc(F)cc2)CC1`, -72.1%.
As for `O=c1cc(-c2ccccc2)[nH]n1-c1nc2ccccc2s1`, the “hERG current change (%, negative = inhibition) at 10uM” value is recorded as 14.2%.
In the case of `CC1=C(C(=O)Nc2cccc(C(=O)NC3CCCCC3C)c2)SCCO1` (centres unmarked) it was -17.8%; in that of `CCOC(=O)N1CCN(C(=O)C2CC(=O)N(c3ccccc3)C2)CC1` (centres unmarked), 5.31%; in that of `COc1ccccc1CC(=O)NC1CCN(Cc2ccccc2)CC1`, 1.52%.
As for `COc1ccc(-c2nnn(CC(=O)c3ccc4c(c3)OCCO4)n2)cc1OC`, the “hERG current change (%, negative = inhibition) at 10uM” value stood at 9.3%.
Consider `O=C1C=C(/C=C/c2ccccc2)C[C@@H](c2ccc(F)cc2)C1`, for which the “hERG current change (%, negative = inhibition) at 10uM” value is -59.7%.
The figure for `Cc1ccc2cc(NC(=O)c3cccc(F)c3)ccc2n1` is 0.701%; for `O=C(COC(=O)c1ccc(F)cc1F)Nc1ncccn1` it is -3.24%.
The figure for `CN1OC(Cn2cc(C#N)c(=O)n(C)c2=O)CC1c1ccccc1` (centres unmarked) is 12.5%.
In the case of `O=C1CC(NS(=O)(=O)c2cccs2)CN1c1cccc(F)c1` (centres unmarked) it was -6.29%.
Regarding `Cc1ccc2c(CC(=O)N3CCOCC3)coc2c1`, the “hERG current change (%, negative = inhibition) at 10uM” value is reported as 8.58%.
In the case of `OCCC1CN(Cc2ccc3nonc3c2)CCN1Cc1ccsc1` (centres unmarked) it was -66.1%; in that of `COc1ccc(-c2nc3cc(C)ccn3c2NCc2ccc3c(c2)OCO3)cc1`, -67.5%.
In the case of `Cc1ccccc1NC(=O)c1ccc2ccccc2c1` it was -8.12%; in that of `NC(=S)N/N=C/c1c[nH]c2ccc(OCc3ccccc3)cc12`, 6.65%; in that of `COc1ccc(S(=O)(=O)N2N=C(c3cccc(NS(C)(=O)=O)c3)CC2c2ccco2)cc1` (centres unmarked), -3.61%.
In the case of `COP(=O)(OC)C(Nc1ccc([N+](=O)[O-])cc1)c1ccccc1` (centres unmarked) it was -36.1%; in that of `CCOCCCNC(=S)N1C2CCC1CC(NC(=O)NC1CCCCC1)C2` (centres unmarked), 1.88%.
For `Br.Cc1ccc(C)c(C(=O)Cn2c(NCCO)nc3ccccc32)c1`, the “hERG current change (%, negative = inhibition) at 10uM” value amounted to 6.12%.
Regarding `CCN(CC)S(=O)(=O)c1ccc2c(c1)CC(C(=O)N1CCCC1)N2C(C)=O` (centres unmarked), the “hERG current change (%, negative = inhibition) at 10uM” value is given as 1.51%.
The figure for `CSc1nnc2c3cc(C)ccc3n(Cc3ccccc3)c2n1` is 2.55%; for `CCOc1c2ccc(C(=O)NCCCCc3ccccc3)cc2nn1C` it is -14.5%.
Turning to `Cc1cc(N2CCCC2)nc2ccc(NC(=S)NCCCOC(C)C)cc12`, the “hERG current change (%, negative = inhibition) at 10uM” value was -83.4%.
In the case of `COC(=O)CN=Cc1c(C)[nH]n(-c2ccccc2)c1=O` it was -1.99%; in that of `COc1ccc(CCNC(=O)C2CCN(Cc3nc(-c4cccc(Cl)c4)oc3C)CC2)cc1OC`, -85.2%; in that of `Br.C=CCN1C(c2ccccc2)=CS/C1=C(\C#N)c1nnc2n1CCCCC2`, -59.2%.
In the case of `CN(C)C(CNC(=O)c1ccc(NS(=O)(=O)c2cccc([N+](=O)[O-])c2)cc1)c1ccco1` (centres unmarked), the “hERG current change (%, negative = inhibition) at 10uM” value is 12.4%.
The figure for `Cc1c(N/C(=N/S(=O)(=O)c2ccc(F)cc2)c2ccccc2)c(=O)n(-c2ccccc2)n1C` is 0.39%.
Consider `CN(C)C1=NCCN1CCCC1CCCCC1`, for which the “hERG current change (%, negative = inhibition) at 10uM” value is listed as -38.6%.
The figure for `CC(=O)c1sc(NC(=O)c2cc(S(=O)(=O)N3CCOCC3)ccc2F)nc1C` is -1.54%; for `COC(=O)c1ccc(CN2CCN(CCC(C)C)C(CCO)C2)cc1` (centres unmarked) it is -25.7%; for `O=C(Cc1ccc(Br)cc1)N1CCN(C(=O)c2ccccc2)CC1` it is -30.1%.
With `O=C(NCCCn1ccnc1)c1ccc(C(F)(F)F)cc1`, the “hERG current change (%, negative = inhibition) at 10uM” value is reported as -10.8%.
The figure for `COc1cc(CC(=O)NCC2CCCCC2)cc(OC)c1OC` is 19.6%; for `CCCNC(=O)CN(CCc1ccccc1)S(C)(=O)=O` it is 8.94%; for `COc1ccc(-c2nnc(SCc3nnc(-c4cccs4)o3)n2CC2CCCO2)cc1` (centres unmarked) it is -32%.
In the case of `CCN(C(=O)COC(=O)c1ccc2[nH]c3c(c2c1)CCCC3)C1CCS(=O)(=O)C1` (centres unmarked) it was -8.35%; in that of `CCC1CCCCN1CC(=O)c1ccc(OC(F)F)cc1` (centres unmarked), -77.7%.
The figure for `Cc1cccc(Nc2ncnc3ccccc23)c1.Cl` is -5.93%; for `CCn1c(SCC(=O)Nc2nc(C)cs2)nnc1-c1ccco1` it is -50.8%; for `COCCNc1ccnc2c(Cl)cccc12` it is -81.9%.
With `COc1ccc(S(=O)(=O)N2CCCCCC2)cc1C(=O)N(C)Cc1c(F)cccc1Cl`, the “hERG current change (%, negative = inhibition) at 10uM” value is listed as -49.8%.
For `Cc1nc(N2CCN(C(=O)c3ccc(Cl)cc3)CC2)c(C#N)c2c1COC(C)(C)C2`, the “hERG current change (%, negative = inhibition) at 10uM” value is given as -60.8%.
In the case of `Oc1ccc(-c2nc3ccccn3c2NCc2ccc3c(c2)OCO3)cc1` it was -45.8%; in that of `CN(C)CCN(C(=O)c1ccc(Br)s1)c1nc2cc3c(cc2s1)OCCO3.Cl`, -4.91%; in that of `COc1ccc(NC(=O)C(=O)NCCN2CCN(C(=O)C(c3ccccc3)c3ccccc3)CC2)cc1`, -20.8%.
In the case of `Cc1nc([N+](=O)[O-])c(N2CCOCC2)n1Cc1ccccc1` it was 9.64%; in that of `CCn1c(SCC(=O)Nc2ccc(OC)cc2OC)nc2nc3c(cc2c1=O)COC(C)(C)C3`, -2.49%; in that of `COc1cccc(OC)c1C(=O)N1CCN(c2ccccn2)CC1`, 11%.
The figure for `Cc1cccc(-c2noc(CNC(=O)COc3ccccc3C)n2)c1` is -1.88%; for `CCN1CCN(Cc2ccc(NC(=O)c3ccc(C)c(NC(=O)N4CCNC4=O)c3)cc2C(F)(F)F)CC1.O=C(O)C(F)(F)F` it is 3.66%.
As to `Cc1ccc(-n2nnnc2SCC(=O)Nc2ccccc2N2CCCCC2)cc1C`, the “hERG current change (%, negative = inhibition) at 10uM” value was 14.3%.
The figure for `Cc1cc(C)cc(N=C2NC(=O)CS2)c1` is 0.159%.
In the case of `CCN(CC(=O)Nc1ccc2c(c1)OCCO2)C(=O)CC(NC(C)=O)c1ccccc1` (centres unmarked) it was 18.7%; in that of `CNc1nc(NCCOC23CC4CC(CC(C4)C2)C3)nc(OCC(F)(F)F)n1`, 8.55%.
